Measured values from PubChem BioAssay (EPA / NIEHS).
Results filed as inconclusive are left out. Calls of active or inactive are those of the source. The calls were made as follows, unless noted: active = hit-call score of the fitted dose curve at least 0.9, where 1 is the maximum; inconclusive = response in the unintended direction; inactive = score below 0.9.

Assays:
[1] = ATG_M_06_XSP1: Attagene TRANS-FACTORIAL Multi-Species (XSP1) HepG2 Assay for M06 Transcription Factor (Internal Marker) (AID 2283790)
How it was run: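 Transfected HepG2 multi-reporter system treated 24 h in the presence of 3 nM 6-alpha-fluorotestosterone. The M06 internal marker transcript was quantified by RT-PCR with capillary electrophoresis as a background control, and gain of signal was scored versus DMSO.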

[2] = ATG_M_61_XSP1: Attagene TRANS-FACTORIAL Multi-Species (XSP1) HepG2 Assay for M61 Transcription Factor (Internal Marker) (AID 2283797)
How it was run: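 HepG2 cells transiently transfected with multiplexed GAL4-driven reporter units, dosed 24 h with 3 nM 6-alpha-fluorotestosterone present. Reporter mRNA quantified by RT-PCR, 6-FAM labelling, HpaI digestion and capillary electrophoresis; internal-marker background control, gain of signal versus DMSO.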

[3] = target: Nuclear receptor subfamily 1 group I member 2 (Mus musculus) (UniProt O54915); assay: ATG_mPXR_XSP1: Attagene TRANS-FACTORIAL Multi-Species (XSP1) HepG2 Assay for mouse Pregnane X Receptor (PXR) (AID 2283803)
How it was run: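 Transiently transfected HepG2 cells expressing a receptor-Gal4 chimera drive a GAL4-UAS reporter; 3 nM 6-alpha-fluorotestosterone included. Reporter mRNA read 24 h post-dose by RT-PCR and capillary electrophoresis; gain of signal relative to DMSO.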

[4] = target: zebrafish Thyroid Hormone Receptor alpha (TRa), thraa (gene 30670) (UniProt Q98867); assay: ATG_zfTRa_XSP1: Attagene TRANS-FACTORIAL Multi-Species (XSP1) HepG2 Assay for zebrafish Thyroid Hormone Receptor alpha (TRa) (AID 2283807)
How it was run: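 HepG2 cells transiently transfected with GAL4-UAS reporter units including a zebrafish TRa–Gal4 chimera, dosed 24 h with 3 nM 6-alpha-fluorotestosterone present. Reporter mRNA quantified by RT-PCR and capillary electrophoresis; gain versus DMSO.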

[5] = ATG_XTT_Cytotoxicity_XSP1: Cytotoxicity Assessment in the Attagene TRANS-FACTORIAL Multi-Species (XSP1) HepG2 Assay (AID 2283810)
How it was run: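 XTT viability readout taken at 24 hours post-dosing in HepG2 liver cells co-treated with 3 nM 6-alpha-fluorotestosterone. Signal loss relative to DMSO controls reflects cytotoxicity.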

[6] = ATG_M_06_XSP2: Attagene TRANS-FACTORIAL Multi-Species (XSP2) HepG2 Assay for M06 Transcription Factor (Internal Marker) (AID 2283811);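 also: hits are increases in signal above the DMSO baseline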
How it was run: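 HepG2 cells transiently transfected with GAL4-UAS multiple reporter units, medium containing 3 nM 6-alpha-fluorotestosterone and 1.5 nM norgestrel; reporter mRNA measured 24 hours post-dosing by RT-PCR and capillary electrophoresis. Internal background marker, gain of signal vs DMSO.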

[7] = target: GAL4 Transcription Factor (Internal Marker), GAL4 (gene 855828) (UniProt P04386); assay: ATG_GAL4_XSP2: Attagene TRANS-FACTORIAL Multi-Species (XSP2) HepG2 Assay for GAL4 Transcription Factor (Internal Marker) (AID 2283814);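 also: GAL4 reporter mRNA background control in MRTU transfected cells not a receptor target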
How it was run: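 HepG2 cells transiently transfected with GAL4-UAS reporter units, stimulated with 3 nM 6-alpha-fluorotestosterone plus 1.5 nM norgestrel, dosed 24 h. Reporter mRNA by RT-PCR/capillary electrophoresis; gain-of-signal fit versus DMSO, background control.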

[8] = target: chicken Estrogen Receptor (ERa), ESR1 (gene 396099) (UniProt P06212); assay: ATG_chERa_XSP2: Attagene TRANS-FACTORIAL Multi-Species (XSP2) HepG2 Assay for chicken Estrogen Receptor (ERa) (AID 2283817);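 also: actives raise reporter signal above DMSO so AC50 reflects ER activation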
How it was run: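 Transiently transfected HepG2 cells expressing chimeric chicken ERa-GAL4 reporter units, dosed 24 h with 3 nM 6-alpha-fluorotestosterone and 1.5 nM norgestrel present. Reporter mRNA measured by RT-PCR and capillary electrophoresis; gain-of-signal fitted relative to DMSO.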

[9] = ATG_M_19_XSP2: Attagene TRANS-FACTORIAL Multi-Species (XSP2) HepG2 Assay for M32 Transcription Factor (Internal Marker) (AID 2283822)
How it was run: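 Internal background marker in a multi-species nuclear receptor TRANS panel: transfected HepG2 cells exposed 24 h, with 3 nM 6-alpha-fluorotestosterone and 1.5 nM norgestrel present. Readout is RT-PCR of reporter transcripts resolved by capillary electrophoresis, gain-of-signal versus DMSO.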

[10] = test system: zebrafish Estrogen Receptor (ER2b), gene 317733; assay: ATG_zfER2b_XSP2: Attagene TRANS-FACTORIAL Multi-Species (XSP2) HepG2 Assay for zebrafish Estrogen Receptor (ER2b) (AID 2283823);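 also: fitted upward as reporter gain over DMSO so potency reflects activation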
How it was run: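 Transcriptional induction measured as reporter mRNA (RT-PCR, fluorescent capillary electrophoresis) in transiently transfected HepG2 cells after 24 h dosing; DMSO served as negative control and baseline.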

[11] = target: Peroxisome proliferator-activated receptor gamma (Homo sapiens) (UniProt P37231); assay: ATG_hPPARg_XSP2: Attagene TRANS-FACTORIAL Multi-Species (XSP2) HepG2 Assay for human Peroxisome Proliferator-activated Receptor gamma (PPARg) (AID 2283829);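 also: actives raise reporter mRNA above DMSO so AC50 reflects PPARg activation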
How it was run: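 Human HepG2 cells carried transiently transfected Gal4 reporter units and were treated with chemical for 24 h alongside androgen-receptor stimulants (3 nM 6-alpha-fluorotestosterone, 1.5 nM norgestrel). Reporter transcripts were detected by RT-PCR with capillary electrophoresis, analysed in the positive direction against DMSO.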

[12] = target: mouse Peroxisome Proliferator-activated Receptor gamma (PPARg), Pparg (gene 19016) (UniProt P37238); assay: ATG_mPPARg_XSP2: Attagene TRANS-FACTORIAL Multi-Species (XSP2) HepG2 Assay for mouse Peroxisome Proliferator-activated Receptor gamma (PPARg) (AID 2283830);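 also: hits are gains in reporter mRNA above DMSO so AC50 marks activation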
How it was run: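 HepG2 cells transiently transfected with GAL4-UAS reporter units for chimeric NR-Gal4 proteins including mouse PPARg, exposed 24 h; medium contained 3 nM 6-alpha-fluorotestosterone and 1.5 nM norgestrel. Reporter mRNA quantified by RT-PCR, HpaI digestion and capillary electrophoresis, vs DMSO.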

[13] = target: Nuclear receptor subfamily 1 group I member 2 (Mus musculus) (UniProt O54915); assay: ATG_mPXR_XSP2: Attagene TRANS-FACTORIAL Multi-Species (XSP1) HepG2 Assay for mouse Pregnane X Receptor (PXR) (AID 2283831)
How it was run: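 Fluorescence signals from capillary electrophoresis of RT-PCR-amplified reporter mRNA give the readout, gain-of-signal versus DMSO. Transfected HepG2 cells, 24 h dosing, medium contained 3 nM 6-alpha-fluorotestosterone and 1.5 nM norgestrel.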

[14] = target: zebrafish Thyroid Hormone Receptor alpha (TRa), thraa (gene 30670) (UniProt Q98867); assay: ATG_zfTRa_XSP2: Attagene TRANS-FACTORIAL Multi-Species (XSP1) HepG2 Assay for zebrafish Thyroid Hormone Receptor alpha (TRa) (AID 2283832);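 also: actives raise zebrafish TRa-Gal4 reporter transcript above DMSO baseline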
How it was run: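 Chimeric receptor-Gal4 activity was assessed in transfected human liver HepG2 cells 24 h after dosing, using reporter transcript levels detected by RT-PCR and capillary electrophoresis. DMSO served as baseline.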

[15] = test system: zebrafish Peroxisome Proliferator-activated Receptor gamma (PPARg), gene 557037; assay: ATG_zfPPARg_XSP2: Attagene TRANS-FACTORIAL Multi-Species (XSP2) HepG2 Assay for zebrafish Peroxisome Proliferator-activated Receptor gamma (PPARg) (AID 2283833);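 also: actives increase reporter signal over DMSO so AC50 reflects activation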
How it was run: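 HepG2, transient MRTU transfection, 24 h compound; zfPPARg-GAL4 reporter mRNA by RT-PCR + capillary electrophoresis; gain-of-signal vs DMSO.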

[16] = ATG_M_61_XSP2: Attagene TRANS-FACTORIAL Multi-Species (XSP2) HepG2 Assay for M61 Transcription Factor (Internal Marker) (AID 2283835; active = hit-call score of the fitted dose curve at least 0.9, where 1 is the maximum; inactive = score below 0.9;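 also: active means a rise in signal above the DMSO baseline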)
How it was run: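 HepG2 cells transiently transfected with multiple GAL4-UAS reporter units; reporter mRNA measured 24 h after dosing by RT-PCR, fluorescent labelling and capillary electrophoresis. Medium contained 3 nM 6-alpha-fluorotestosterone and 1.5 nM norgestrel; internal marker, DMSO baseline.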

[17] = target: human Thyroid hormone Receptor beta (TRb), THRB (gene 7068) (UniProt P10828); assay: ATG_hTRb_XSP2: Attagene TRANS-FACTORIAL Multi-Species (XSP2) HepG2 Assay for human Thyroid hormone Receptor beta (TRb) (AID 2283840);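 also: actives raise reporter mRNA so potency reflects agonist-like gain of signal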
How it was run: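 Gain-of-signal reporter transcription, referenced to DMSO, was measured in transiently transfected HepG2 after 24 h exposure; labeled RT-PCR products were resolved by capillary electrophoresis. Assay medium included 3 nM 6-alpha-fluorotestosterone and 1.5 nM norgestrel.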

[18] = CPHEA_Stoker_NIS_Cytotoxicity: Cytotoxicity Assessment for CPHEA's Radioactive Iodide Uptake (RAIU) Assay for Sodium/Iodide Symporter (NIS) Inhibition, Stoker and Laws Labs (AID 2283897)
How it was run: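 hNIS-HEK293T-EPA human kidney cells were exposed for 2 hours at room temperature to test chemicals (0.001–100uM, 0.5% final DMSO) in HEPES-buffered HBSS, pH 7.4. Viability was read as ATP content by luciferase bioluminescence, loss of signal versus DMSO.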

PGR (gene 5241) = PGR (gene 5241) (UniProt P06401); assay: TOX21_PR_BLA_Followup_Antagonist_ratio: Tox21 HEK293 Progesterone Receptor (PR) Antagonism Beta-lactamase Follow-Up Assay, Ratio (AID 2283934);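 also: PR-UAS-bla HEK293T cells stimulated with 1 nM R5020 agonist for 16 hr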
How it was run: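 Antagonist mode used 1 nM R5020 (final) as agonist on a beta-lactamase reporter line in HEK293T cells. Activity was taken from the substrate cleavage ratio after 16 hr exposure.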

[19] = TOX21_PR_BLA_Followup_Agonist_viability: Viability Assessment in the Tox21 HEK293 Progesterone Receptor (PR) Agonism Beta-lactamase Follow-Up Assay (AID 2283935);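 also: cells exposed to compound for 16 hr at 37 °C; signal loss means lower viability so actives are cytotoxic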
How it was run: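 Multiplexed viability counter-screen: ATP-coupled luciferase signal measured after 30 min at room temperature, following 16 hr compound treatment of PR-UAS-bla HEK293T cells grown in charcoal-stripped serum.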

Measured: AC50

Nuclear receptor subfamily 1 group I member 2 (Mus musculus), sequence (O54915 whole entry, looked up, the tested form may be a part): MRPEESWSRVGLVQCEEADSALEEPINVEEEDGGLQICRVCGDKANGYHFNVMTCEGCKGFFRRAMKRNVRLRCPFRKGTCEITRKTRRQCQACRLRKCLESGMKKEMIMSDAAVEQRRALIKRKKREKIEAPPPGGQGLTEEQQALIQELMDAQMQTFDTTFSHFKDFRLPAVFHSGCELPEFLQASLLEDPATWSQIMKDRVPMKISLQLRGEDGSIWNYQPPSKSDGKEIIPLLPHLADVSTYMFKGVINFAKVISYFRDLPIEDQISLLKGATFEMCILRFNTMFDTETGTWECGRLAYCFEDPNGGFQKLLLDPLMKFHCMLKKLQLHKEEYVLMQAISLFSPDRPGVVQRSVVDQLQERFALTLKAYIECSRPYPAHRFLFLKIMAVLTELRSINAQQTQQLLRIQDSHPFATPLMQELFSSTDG
zebrafish Thyroid Hormone Receptor alpha (TRa), thraa (gene 30670), sequence (Q98867 whole entry, looked up, the tested form may be a part): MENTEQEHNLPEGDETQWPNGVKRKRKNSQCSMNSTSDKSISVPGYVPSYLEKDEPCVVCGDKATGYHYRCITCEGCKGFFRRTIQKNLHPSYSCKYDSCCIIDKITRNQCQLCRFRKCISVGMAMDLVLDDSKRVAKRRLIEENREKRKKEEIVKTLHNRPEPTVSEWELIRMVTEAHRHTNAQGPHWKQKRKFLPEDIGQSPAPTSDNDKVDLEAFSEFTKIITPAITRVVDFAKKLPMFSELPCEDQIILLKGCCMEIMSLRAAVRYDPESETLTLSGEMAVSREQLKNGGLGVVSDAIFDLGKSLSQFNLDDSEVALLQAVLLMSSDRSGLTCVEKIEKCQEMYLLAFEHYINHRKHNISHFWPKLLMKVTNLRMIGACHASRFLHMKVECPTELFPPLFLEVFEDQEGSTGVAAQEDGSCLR
chicken Estrogen Receptor (ERa), ESR1 (gene 396099), sequence (P06212 whole entry, looked up, the tested form may be a part): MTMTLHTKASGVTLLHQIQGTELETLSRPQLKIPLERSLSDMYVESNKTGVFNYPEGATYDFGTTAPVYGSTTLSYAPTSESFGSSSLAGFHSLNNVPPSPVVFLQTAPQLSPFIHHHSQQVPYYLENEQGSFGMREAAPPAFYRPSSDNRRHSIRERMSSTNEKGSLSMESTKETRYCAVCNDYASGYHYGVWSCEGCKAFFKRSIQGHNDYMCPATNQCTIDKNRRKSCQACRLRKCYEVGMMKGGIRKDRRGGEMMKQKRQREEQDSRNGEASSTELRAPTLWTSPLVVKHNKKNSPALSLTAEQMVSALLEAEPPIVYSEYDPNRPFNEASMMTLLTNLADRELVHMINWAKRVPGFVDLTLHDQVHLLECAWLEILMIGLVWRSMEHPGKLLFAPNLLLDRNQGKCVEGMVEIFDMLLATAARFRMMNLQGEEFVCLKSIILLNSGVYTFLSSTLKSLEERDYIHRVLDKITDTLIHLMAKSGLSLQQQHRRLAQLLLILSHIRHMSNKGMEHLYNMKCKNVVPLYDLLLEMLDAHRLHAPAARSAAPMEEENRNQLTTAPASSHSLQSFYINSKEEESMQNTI
PGR (gene 5241), sequence (P06401 whole entry, looked up): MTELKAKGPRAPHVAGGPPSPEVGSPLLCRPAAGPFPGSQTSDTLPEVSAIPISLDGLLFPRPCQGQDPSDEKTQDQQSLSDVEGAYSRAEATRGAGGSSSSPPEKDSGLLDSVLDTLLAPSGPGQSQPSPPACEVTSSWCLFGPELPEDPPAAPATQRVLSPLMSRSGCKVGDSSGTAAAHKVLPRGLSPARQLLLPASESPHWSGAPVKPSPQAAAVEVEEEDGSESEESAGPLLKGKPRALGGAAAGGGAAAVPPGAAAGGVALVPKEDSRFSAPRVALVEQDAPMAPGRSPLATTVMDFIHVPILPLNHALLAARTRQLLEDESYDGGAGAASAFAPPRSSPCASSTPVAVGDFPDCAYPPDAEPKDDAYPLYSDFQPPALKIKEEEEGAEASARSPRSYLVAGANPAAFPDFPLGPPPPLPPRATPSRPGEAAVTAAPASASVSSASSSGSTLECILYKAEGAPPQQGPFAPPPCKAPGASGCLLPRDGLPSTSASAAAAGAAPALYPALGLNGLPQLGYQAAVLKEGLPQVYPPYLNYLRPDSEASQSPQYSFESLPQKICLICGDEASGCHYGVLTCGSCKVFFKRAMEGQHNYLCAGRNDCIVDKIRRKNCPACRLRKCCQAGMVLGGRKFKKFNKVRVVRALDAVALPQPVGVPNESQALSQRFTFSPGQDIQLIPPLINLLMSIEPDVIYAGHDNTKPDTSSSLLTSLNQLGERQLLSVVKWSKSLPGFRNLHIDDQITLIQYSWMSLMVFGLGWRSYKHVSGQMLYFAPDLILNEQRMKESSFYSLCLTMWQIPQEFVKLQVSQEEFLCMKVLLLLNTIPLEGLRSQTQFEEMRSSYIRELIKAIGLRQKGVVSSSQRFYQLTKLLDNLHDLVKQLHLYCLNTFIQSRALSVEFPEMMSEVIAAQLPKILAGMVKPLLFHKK
human Thyroid hormone Receptor beta (TRb), THRB (gene 7068), sequence (P10828 whole entry, looked up): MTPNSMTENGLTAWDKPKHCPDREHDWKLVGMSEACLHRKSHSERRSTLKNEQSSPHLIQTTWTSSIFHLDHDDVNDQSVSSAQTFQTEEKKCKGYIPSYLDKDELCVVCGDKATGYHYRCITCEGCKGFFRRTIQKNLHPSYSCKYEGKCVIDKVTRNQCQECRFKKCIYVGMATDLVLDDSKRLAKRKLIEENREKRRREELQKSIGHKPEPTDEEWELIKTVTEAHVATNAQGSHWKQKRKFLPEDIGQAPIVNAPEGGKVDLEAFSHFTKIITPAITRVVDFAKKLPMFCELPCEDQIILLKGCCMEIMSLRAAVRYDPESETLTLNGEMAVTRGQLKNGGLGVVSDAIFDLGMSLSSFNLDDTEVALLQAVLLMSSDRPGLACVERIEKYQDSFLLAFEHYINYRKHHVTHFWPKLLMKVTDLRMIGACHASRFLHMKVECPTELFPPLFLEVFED
GAL4 Transcription Factor (Internal Marker), GAL4 (gene 855828), sequence (P04386 whole entry, looked up, the tested form may be a part): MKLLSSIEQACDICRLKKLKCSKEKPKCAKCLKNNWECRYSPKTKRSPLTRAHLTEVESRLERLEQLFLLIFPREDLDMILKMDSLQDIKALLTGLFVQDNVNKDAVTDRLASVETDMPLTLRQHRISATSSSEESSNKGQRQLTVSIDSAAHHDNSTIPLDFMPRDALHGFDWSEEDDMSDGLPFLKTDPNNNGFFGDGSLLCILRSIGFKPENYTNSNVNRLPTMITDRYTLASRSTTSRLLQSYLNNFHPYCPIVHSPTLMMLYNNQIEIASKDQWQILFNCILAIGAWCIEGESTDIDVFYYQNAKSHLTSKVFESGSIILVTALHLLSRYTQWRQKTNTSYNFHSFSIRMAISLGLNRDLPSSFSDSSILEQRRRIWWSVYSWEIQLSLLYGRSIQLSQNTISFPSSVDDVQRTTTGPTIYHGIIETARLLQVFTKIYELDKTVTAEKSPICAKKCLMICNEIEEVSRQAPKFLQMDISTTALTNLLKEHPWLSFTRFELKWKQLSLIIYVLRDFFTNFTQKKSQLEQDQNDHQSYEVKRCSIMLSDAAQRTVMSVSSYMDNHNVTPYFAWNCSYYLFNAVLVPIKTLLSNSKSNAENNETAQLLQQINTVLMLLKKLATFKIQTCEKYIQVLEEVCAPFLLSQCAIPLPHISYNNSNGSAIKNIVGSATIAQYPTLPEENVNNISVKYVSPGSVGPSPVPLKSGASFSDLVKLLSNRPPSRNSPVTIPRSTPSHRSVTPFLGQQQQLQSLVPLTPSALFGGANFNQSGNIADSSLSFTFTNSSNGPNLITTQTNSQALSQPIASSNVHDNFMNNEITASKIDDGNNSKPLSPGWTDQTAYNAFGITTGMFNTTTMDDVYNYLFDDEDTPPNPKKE
mouse Peroxisome Proliferator-activated Receptor gamma (PPARg), Pparg (gene 19016), sequence (P37238 whole entry, looked up, the tested form may be a part): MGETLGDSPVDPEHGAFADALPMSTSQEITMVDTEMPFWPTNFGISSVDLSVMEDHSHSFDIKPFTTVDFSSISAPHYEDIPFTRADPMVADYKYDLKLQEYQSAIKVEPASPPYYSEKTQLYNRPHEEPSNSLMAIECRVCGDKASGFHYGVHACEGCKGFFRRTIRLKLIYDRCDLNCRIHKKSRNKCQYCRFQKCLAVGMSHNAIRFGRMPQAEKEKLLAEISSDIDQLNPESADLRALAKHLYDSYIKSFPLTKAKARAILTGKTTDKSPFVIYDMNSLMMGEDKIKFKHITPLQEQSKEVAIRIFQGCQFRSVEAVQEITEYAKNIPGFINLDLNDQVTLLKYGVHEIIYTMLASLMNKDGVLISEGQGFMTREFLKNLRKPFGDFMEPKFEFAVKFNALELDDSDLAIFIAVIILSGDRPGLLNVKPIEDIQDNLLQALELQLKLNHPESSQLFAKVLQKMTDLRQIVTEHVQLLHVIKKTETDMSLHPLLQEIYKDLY
Peroxisome proliferator-activated receptor gamma (Homo sapiens), sequence (P37231 whole entry, looked up, the tested form may be a part): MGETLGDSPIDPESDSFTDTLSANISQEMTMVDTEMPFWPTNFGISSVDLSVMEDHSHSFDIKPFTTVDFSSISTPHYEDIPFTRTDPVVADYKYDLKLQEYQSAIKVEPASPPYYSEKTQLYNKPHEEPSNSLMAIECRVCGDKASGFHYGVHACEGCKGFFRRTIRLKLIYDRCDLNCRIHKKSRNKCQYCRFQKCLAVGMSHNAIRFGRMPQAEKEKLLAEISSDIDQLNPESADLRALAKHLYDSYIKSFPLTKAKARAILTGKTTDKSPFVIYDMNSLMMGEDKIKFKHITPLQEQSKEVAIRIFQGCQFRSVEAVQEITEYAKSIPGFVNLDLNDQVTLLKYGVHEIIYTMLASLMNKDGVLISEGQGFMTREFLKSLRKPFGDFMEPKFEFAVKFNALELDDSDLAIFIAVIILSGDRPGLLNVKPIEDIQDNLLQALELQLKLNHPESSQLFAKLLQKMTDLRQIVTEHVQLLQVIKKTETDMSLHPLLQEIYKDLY

CC(=O)c1cc2c(cc1C)C(C)(C)C(C)CC2(C)C (stereo not given)
active: [3] 1 µM | [4] 145 µM | [10] 26.7 µM | [11] 41.9 µM | [12] 49.4 µM | [13] 1.8 µM | PGR (gene 5241) 5.67 µM
inactive: [1] | [2] | [5] | [6] | [7] | [8] | [9] | [14] | [15] | [16] | [17] | [18] | [19]
